# Bioassay records (PubChem)
# Rows were chosen to be rich in hits. Some 2.8% of all compounds tested hit in one or more screens of this group.
# POLK inh: qHTS for Inhibitors of Polymerase Kappa. purified Pol kappa, fluorescent DNA synthesis assay, 10 min. 400,000 compounds, 0.53% hits. Potency, µM (series often up to 107 µM), usual class: inhibitors. DNA polymerase kappa (Homo sapiens), Q9UBT6
#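 Pol kappa 10 nM + cpd, 15 min RT; start w/ substrate 50 nM final; fluorescence kinetic read, 0 and 10 min. Neg ctrl: buffer, no enzyme.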
# POLB inh: qHTS Assay for Inhibitors of DNA Polymerase Beta; P06746; Pol beta primer extension/strand displacement, fluorescence kinetic; Potency, µM (doses to about 114 µM), most hits filed as inhibitors; 340,000 compounds, 1.3% hits
#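 Curves were derived by four-parameter Hill fits of normalized qHTS data. The kinetic fluorescent primer-extension read was taken at 0 and 10 min after 50 nM substrate, following a 15 min room-temperature preincubation of 10 nM enzyme with compounds.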
# WRN inhibitor: qHTS for Inhibitors of WRN Helicase. Potency, µM (titrated, usually from 114 µM), most hits filed as inhibitors. AID 651768, 2012. 360,000 compounds, 0.46% hits. WRN helicase unwinding, fluorescent forked duplex, kinetic; also: nearly all actives have a fitted effect of over 55% in size
#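 Kinetic fluorescence helicase assay: unwinding of a quenched forked DNA duplex (100 nM final) with 2 mM ATP final raises red fluorescence (525/598 nm). Compounds sat 15 min at room temperature with 20 nM WRN beforehand.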
# PI5P4Ka inh: qHTS for Inhibitors of phosphatidylinositol 5-phosphate 4-kinase (PI5P4K); max response, %; AID 652105, 2013; 330,000 compounds, 1.2% hits; PI5P4Kalpha enzyme, ADP-Glo luminescence, 60 min; stronger effect = lower value; Phosphatidylinositol 5-phosphate 4-kinase type-2 alpha (Homo sapiens), P48426; active = max response of -50% or lower; inconclusive = between -30% and -50%; inactive = -30% or higher; also: value at the top dose of about 77 µM
# Target sequence (P48426 whole entry, looked up): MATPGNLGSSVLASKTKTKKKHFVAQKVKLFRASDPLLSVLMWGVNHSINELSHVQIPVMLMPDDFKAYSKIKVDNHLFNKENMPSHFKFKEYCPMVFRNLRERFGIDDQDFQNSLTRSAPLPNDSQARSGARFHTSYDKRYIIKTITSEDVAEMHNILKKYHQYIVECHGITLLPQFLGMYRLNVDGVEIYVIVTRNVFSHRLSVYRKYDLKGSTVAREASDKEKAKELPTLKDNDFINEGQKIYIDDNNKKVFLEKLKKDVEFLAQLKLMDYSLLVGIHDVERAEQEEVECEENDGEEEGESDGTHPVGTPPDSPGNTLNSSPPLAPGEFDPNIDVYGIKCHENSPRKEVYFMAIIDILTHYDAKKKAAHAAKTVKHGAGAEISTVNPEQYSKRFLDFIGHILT
#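 Reactions run in 0.038 M HEPES pH 7.4, 0.28 mM EGTA, 0.1% CHAPS and 5% DMSO, with PI5P4Kalpha, substrate, compound and 5 microM ATP final, one hour at room temperature. Readout is ADP-Glo luminescence.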
# POLH inh: qHTS for Inhibitors of Polymerase Eta; Potency, µM (titrated, usually from 114 µM), actives largely listed as inhibitors; recombinant Pol eta, fluorescent DNA replication assay; DNA polymerase eta (Homo sapiens), Q9Y253; AID 588591, 2011; 390,000 compounds, 1.2% hits
#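 Pol eta at 10 nM preincubated with compounds 15 min at room temperature; reaction started with fluorescent substrate (50 nM final) and read kinetically at 0 and 10 min.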
# POLI inh: qHTS for Inhibitors of Polymerase Iota; 390,000 compounds, 1% hits; Potency, µM (doses to about 115 µM), hits mostly inhibitors; Pol iota fluorescent replication assay, 10 min; DNA polymerase iota (Homo sapiens), Q9UNA4
#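 Fluorescent replication assay read twice, at 0 min and 10 min after adding 50 nM (final) substrate. Enzyme (10 nM) and compounds were first incubated 15 min at room temperature; enzyme-free buffer wells were negative controls.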
# Hits are given with their value; . = inactive; ? = inconclusive; / = no result shown; ! = not active in a repeat; [ ] = remark or other dose. Unless noted, calls follow the shape of the dose curve; as a rule, active = well fitted curve in the direction sought with a large enough effect; inconclusive = small, poorly fitted or top-dose-only effect, or another doubt; inactive = no such curve, though single readings can be large; an effect the other way counts as inactive or inconclusive.
SMILES,POLK inh,POLB inh,WRN inhibitor,PI5P4Ka inh,POLH inh,POLI inh
CC(C)c1ccc(NS(=O)(=O)c2ccc3[nH]cc(C(=O)NCCc4ccccc4)c(=O)c3c2)cc1,.,?,/,/,.,.
CSc1ccc(/C=C/C(=O)NC(=O)c2ccccc2O)cc1,.,35µM,.,.,.,?
COc1cc(/C=C/c2cc(C(F)(F)F)[nH]c(=O)n2)cc(OC)c1OC,.,.,?,.,.,?
CCC1=NN2C(=N)/C(=C\c3cccn3-c3ccc(Br)cc3)C(=O)N=C2S1,.,.,.,.,.,?
CC(C)(C)c1cc(CN2CCN(CCO)CC2)cc(C(C)(C)C)c1O,.,0.89µM,.,/,.,.
COc1ccc(/C=c2\s/c(=C\C(=O)C(C)(C)C)[nH]c2=O)cc1O,.,.,.,-72.2,.,.
COc1ccc(NC(=O)CSc2oc(-c3ccco3)nc2S(=O)(=O)c2ccc(Br)cc2)c(OC)c1,.,.,/,/,.,.
O=C(Nc1cc(Sc2ccccn2)cc([N+](=O)[O-])c1)c1ccc([N+](=O)[O-])cc1,.,.,31.6µM,-74.6,?,.
COc1ccc(N2CCN(C(=O)c3ccc(NC(=O)C4=CSCCO4)cc3)CC2)cc1,.,.,.[11.6 µM],.,.,35.5µM
CC(C)(C)C1CCc2oc3ccc(NS(=O)(=O)c4cc(Cl)ccc4Cl)cc3c2C1 (centres undefined),.,.,/,/,.,.
COc1ccc2nc(-c3ccccc3)cc(C(=O)OCC(=O)N3CC(C)OC(C)C3)c2c1 (centres undefined),.,/,.[11.6 µM],.,79.4µM,?
CCOc1ccc(CCNC(=O)CCCc2nnc3n(CCCOC)c(=O)c4sccc4n23)cc1,.,.,/,/,.,.
COc1ccc(NC(=O)c2ccc(NC(=O)CCS(=O)(=O)c3cccs3)cc2)cc1Cl,.,.,/,/,.,.
CCOC(=O)c1ccc(S(=O)(=O)N2CCN(c3nc(-c4cccs4)nc4ccccc34)CC2)cc1,.,/,/,/,/,?
O=C(N/N=C/c1ccccc1Cl)c1nc2ccc([N+](=O)[O-])cc2c(=O)[nH]1,.,.,.,?,.,10µM
COc1ccc(CSc2nncn2N)cc1Br,.,.,.,.,.,.
O=S(=O)(N/N=C\c1ccccc1O)c1ccc(Cl)cc1,.,.,.,.,.,.
CC(=O)c1ccc(NS(=O)(=O)c2cccc(S(=O)(=O)c3ccc(Cl)cc3)c2)cc1,?,.,/,/,.,89.1µM
CC(=O)OCCNc1cc(N2CCN(C)CC2)c2noc3c2c1C(=O)c1ccccc1-3,.,.,.,.,.,.
COC(=O)c1ccc(N2NC(=O)/C(=C/c3ccc(OC)c(OC)c3)C2=O)cc1,.,.,.[11.6 µM],.,.,?
COc1ccc(Nc2c(-c3ccc(C)o3)nc3cc(C)ccn23)cc1,.,.,/,/,.,.
O=C(CSc1ccccc1)Nc1ccc(-c2nc3ccccc3[nH]2)cc1,?,7.08µM,.,.,?,?
O=C(O)c1ccc(CN2C(=O)c3cccc4c([N+](=O)[O-])ccc(c34)C2=O)cc1,.,?,.,.,22.4µM,?
COc1cccc(CNC(=O)c2nnn(CC(=O)Nc3ccc(C)c(C)c3)c2N)c1,.,25µM,.,.,?,?
COc1ccc(OC)c(CNS(=O)(=O)c2c(C(=O)N3CCC(C)CC3)c(C)n(C)c2C)c1,.,.,/,/,.,.
SMILES,POLK inh,POLB inh,WRN inhibitor,PI5P4Ka inh,POLH inh,POLI inh
CCCCc1nc2sc3c(SCC(=O)NCc4ccco4)ncnc3c2c2c1CCC2,.,?,.,.,22µM,.
Cc1ccc(CCNC(=O)c2cc3c(s2)-c2c(C)cccc2OC3)cc1,.,3.5µM,/,/,?,.
Cc1ccc2oc(-c3ccccc3C(=O)O)cc(=O)c2c1,.,?,.,.,.,.
c1ccc(CCNc2ccnc3cc4ccccc4cc23)cc1,.,22µM,.,.,.,.
O=C1c2cccc(-c3ccc(C(F)(F)F)cc3)c2C2CC=CCN12 (centres undefined),/,/,.,.,/,/
O=CC(=O)c1ccc(Br)cc1,.,/,/,/,/,.
CCN(CC)S(=O)(=O)c1cc(-c2nn(C)c(=O)c3ccccc23)ccc1C,.,44.7µM,.,.,?,?
CN(C)c1ccc(CNC(=O)c2cccc(NC(=O)N3CCSc4ncccc43)c2)cc1,.,.,/,/,.,.
